# In PubChem BioAssay (NCATS):
# Results filed as inconclusive are left out. Unmarked numbers belong to inactive results. The list shows a part of the results. A call without a number means that no potency is given here. Calls of active or inactive are those of the source. Calls follow the shape of the dose curve; as a rule, active = well fitted curve in the direction sought with a large enough effect; inconclusive = small, poorly fitted or top-dose-only effect, or another doubt; inactive = no such curve, though single readings can be large; an effect the other way counts as inactive or inconclusive.
# What was measured:
# [1] = qHTS Assay for Inhibitors of Fructose-1,6-bisphosphate Aldolase from Giardia Lamblia: Mammalian cellular toxicity (AID 2786);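 also: compound exposure lasted 48 h before reading; nearly all actives have a fitted effect of over 60% in size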
# Summary of the method: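 Chinese hamster ovary cells (250/well, DMEM with 10% FBS and penicillin/streptomycin) were exposed to compounds for 48 h at 37 °C, 5% CO2. Viability was taken as cellular ATP content, read with ATPlite reagent after 20 min.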
# [2] = molecular target: DNA repair nuclease/redox regulator APEX1 (Homo sapiens) (UniProt P27695); test: Confirmation qHTS Assay for Inhibitors of the Human Apurinic/apyrimidinic Endonuclease 1 (APE1) (AID 2572); also: nearly all actives have a fitted effect of over 30% in size; also: potency is read from the fitted curve at half-maximal effect
# Summary of the method: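 Fluorescence gain at 598 nm (Ex 525 nm) reports APE1 cleavage of a TAMRA/BHQ-2-labelled duplex carrying a tetrahydrofuran abasic site, 50 nM final. Activity taken as third-minus-first kinetic read after 15 min compound preincubation, room temperature.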
# [3] = molecular target: Tyrosyl-DNA phosphodiesterase 1 (Homo sapiens) (UniProt Q9NUW8); test: Confirmation Assay for Inhibitors of Tyrosyl-DNA Phosphodiesterase (TDP1) (AID 489007); conditions: recombinant human TDP1 enzymatic activity, dose-response; also: potency is read from the fitted curve at half-maximal effect; nearly all actives have a fitted effect of over 40% in size
# Summary of the method: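 Confirmation of primary-screen follow-ups in a qHTS format. Substrate cleavage by Tdp1 (1 nM) of a 3'-phosphotyrosine-FITC, 5'-biotin oligo (15 nM) was monitored as decreased AlphaScreen signal after a 5 min room-temperature reaction.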
# [4] = molecular target: Fructose-bisphosphate aldolase (Giardia intestinalis (strain ATCC 50803 / WB clone C6)) (UniProt A8B2U2); test: qHTS Assay for Inhibitors of Fructose-1,6-bisphosphate Aldolase from Giardia Lamblia: Primary screen confirmation (AID 2787);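 also: aldolase product measured through coupled diaphorase step turning resazurin into fluorescent resorufin; series mostly up to about 58 µM; nearly all actives have a fitted effect of over 45% in size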
# Summary of the method: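 Confirmation of primary hits by qHTS up to 57.5 uM final compound. Enzyme at 40 nM with 30 uM ZnCl2, 10 min RT pre-incubation, then substrate/coupling/resorufin-forming detection mix for 20 min before fluorescence read at 525/598 nm.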
# [5] = molecular target: Fructose-bisphosphate aldolase A (Oryctolagus cuniculus) (UniProt P00883); test: qHTS Assay for Inhibitors of Fructose-1,6-bisphosphate Aldolase from Giardia Lamblia: Rabbit FBPA Selectivity (AID 2794); also: nearly all actives have a fitted effect of over 60% in size
# Summary of the method: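 Selectivity was assessed on rabbit Class I enzyme by qHTS. Product formation was detected by AmpLite Red fluorescence (525/598 nm) after a 20 min RT reaction started with substrate, following 10 min compound preincubation at up to 57.5 uM final.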
# [6] = qHTS Assay for Inhibitors of Fructose-1,6-bisphosphate Aldolase from Giardia Lamblia: Coupling assay counterscreen confirmation (AID 2795); also: nearly all actives have a fitted effect of over 55% in size
# Summary of the method: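 Compounds at up to 57.5 uM final tested against the coupling enzymes and resorufin-type fluorescent detection only, aldolase omitted. Ex 525 nm/em 598 nm read after 10 min enzyme-compound and 20 min substrate incubations, room temperature.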
# [7] = qHTS Assay for Inhibitors of Fructose-1,6-bisphosphate Aldolase from Giardia Lamblia: Giardia lamblia growth inhibition (AID 2785); also: nearly all actives have a fitted effect of over 70% in size
# Summary of the method: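 G. lamblia WB trophozoites (100 cells/well) in modified TYI-S-33 medium, pH 7.0, were exposed to pin-transferred compounds or DMSO for 48 h at 37C in sealed bags. Viability was read as ATPlite luminescence after 20 min at room temperature.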
# [8] = molecular target: DNA repair nuclease/redox regulator APEX1 (Homo sapiens) (UniProt P27695); test: qHTS FP-Based Assay for Inhibitors of the Human Apurinic/apyrimidinic Endonuclease 1 (APE1) (AID 2573)
# Chain of Fructose-bisphosphate aldolase (Giardia intestinalis (strain ATCC 50803 / WB clone C6)) (A8B2U2 whole entry, looked up): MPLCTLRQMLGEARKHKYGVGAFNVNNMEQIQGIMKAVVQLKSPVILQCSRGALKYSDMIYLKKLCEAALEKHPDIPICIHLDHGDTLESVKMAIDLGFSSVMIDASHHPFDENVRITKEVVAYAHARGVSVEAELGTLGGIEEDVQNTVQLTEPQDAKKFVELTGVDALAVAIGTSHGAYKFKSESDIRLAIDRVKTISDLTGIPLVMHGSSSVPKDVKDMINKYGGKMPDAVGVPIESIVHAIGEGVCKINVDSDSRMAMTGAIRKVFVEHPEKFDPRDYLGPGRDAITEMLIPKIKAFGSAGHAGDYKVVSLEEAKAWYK
# Chain of DNA repair nuclease/redox regulator APEX1 (Homo sapiens) (P27695 whole entry, looked up): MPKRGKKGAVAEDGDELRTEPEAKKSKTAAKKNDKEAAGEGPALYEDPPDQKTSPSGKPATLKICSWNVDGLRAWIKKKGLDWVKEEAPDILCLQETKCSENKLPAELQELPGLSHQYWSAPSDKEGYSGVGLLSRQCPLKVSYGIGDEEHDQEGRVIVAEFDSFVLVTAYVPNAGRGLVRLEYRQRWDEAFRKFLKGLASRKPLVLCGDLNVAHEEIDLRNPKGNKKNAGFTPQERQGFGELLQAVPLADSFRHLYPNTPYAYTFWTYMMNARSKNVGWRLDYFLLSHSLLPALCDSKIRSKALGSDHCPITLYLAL
# Chain of Fructose-bisphosphate aldolase A (Oryctolagus cuniculus) (P00883 whole entry, looked up): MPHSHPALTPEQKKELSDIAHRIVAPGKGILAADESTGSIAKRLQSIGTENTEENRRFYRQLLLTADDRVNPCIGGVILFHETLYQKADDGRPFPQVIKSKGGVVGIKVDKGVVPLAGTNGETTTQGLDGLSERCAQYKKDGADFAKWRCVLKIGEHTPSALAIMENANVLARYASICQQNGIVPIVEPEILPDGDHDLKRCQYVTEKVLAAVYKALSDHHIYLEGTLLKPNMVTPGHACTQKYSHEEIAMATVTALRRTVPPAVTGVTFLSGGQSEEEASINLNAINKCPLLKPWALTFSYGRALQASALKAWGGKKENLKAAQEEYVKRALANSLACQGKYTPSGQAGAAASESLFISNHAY
# Chain of Tyrosyl-DNA phosphodiesterase 1 (Homo sapiens) (Q9NUW8 whole entry, looked up): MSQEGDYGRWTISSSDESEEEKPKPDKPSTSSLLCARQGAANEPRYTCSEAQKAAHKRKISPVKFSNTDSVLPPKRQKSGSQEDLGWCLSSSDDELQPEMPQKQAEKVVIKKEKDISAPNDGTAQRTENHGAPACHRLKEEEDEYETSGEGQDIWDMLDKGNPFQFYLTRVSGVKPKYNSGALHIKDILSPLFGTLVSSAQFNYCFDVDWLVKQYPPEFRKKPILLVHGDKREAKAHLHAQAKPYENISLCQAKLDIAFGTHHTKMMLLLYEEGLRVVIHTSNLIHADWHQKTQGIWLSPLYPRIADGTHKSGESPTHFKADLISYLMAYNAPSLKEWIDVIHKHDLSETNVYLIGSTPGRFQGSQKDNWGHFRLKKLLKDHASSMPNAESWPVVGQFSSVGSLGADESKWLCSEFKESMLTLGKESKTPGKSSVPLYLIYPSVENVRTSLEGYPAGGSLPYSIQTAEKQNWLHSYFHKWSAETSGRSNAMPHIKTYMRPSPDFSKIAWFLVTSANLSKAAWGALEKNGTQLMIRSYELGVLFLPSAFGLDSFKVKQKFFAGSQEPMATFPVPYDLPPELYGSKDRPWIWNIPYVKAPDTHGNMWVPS
smiles,measurement,setting,value
CC(=O)NC1CCN(CC(=O)Nc2nccs2)CC1,Potency,[1],inactive
O=C(NCc1ccccn1)c1ccc2nc(-c3ccco3)c(-c3ccco3)nc2c1,Potency,[2],8.91 µM (active)
same,Potency,[3],10 µM (active)
Cc1cnc(NC(=O)c2ccccn2)s1,outcome,[4],inactive
CCN(CC(=O)NC(=O)NCc1ccccc1)Cc1nc2ccccc2c(=O)[nH]1,outcome,[5],inactive
C/C(=N\NC(N)=S)c1cccnc1,outcome,[5],inactive
CN1CCCc2cc(C#N)c(=O)[nH]c21,Potency,[1],inactive
same,outcome,[5],inactive
Oc1[nH]c2ccc(Br)cc2c1N=Nc1nn[nH]n1,outcome,[4],inactive
same,outcome,[6],inactive
CC(=O)NS(=O)(=O)c1ccc(NC(=O)C2C3C=CC(C3)C2C(=O)O)cc1 (centres undefined),Potency,[2],inactive
CN(C)CCOc1ccc(Cl)cc1C(C)(C)C,Potency,[1],inactive
same,outcome,[6],inactive
CCN(CC(=O)Nc1ccc(S(=O)(=O)N2CCCC2)cc1)CC(=O)Nc1cccc(OC)c1,Potency,[1],inactive
Cc1ccc(S(=O)(=O)NNC(=S)NC(C)(C)C)cc1,Potency,[1],inactive
same,outcome,[4],inactive
same,outcome,[5],inactive
COC(=O)CC1=NN(c2nc(C)cc(C)n2)C(=O)C1,Potency,[1],inactive
Cc1csc(NC(=O)CN2CCCCCC2)n1,outcome,[4],inactive
O=c1nc(N/N=C/c2ccco2)cn[nH]1,Potency,[7],inactive
O=C(N/N=C/c1ccccn1)c1cccnc1,Potency,[1],inactive
CC(C)(C)C(=O)OCc1nc(-c2ccc(O)c(O)c2)cs1,Potency,[2],11.2 µM (active)
same,Potency,[8],inactive
Cc1ccc(OCCCCc2c(C)n[nH]c2C)cc1,Potency,[1],inactive
Cn1c(=O)[nH]c(=O)c2c1[nH]c(=S)n2Cc1ccccc1,Potency,[1],inactive
same,outcome,[4],inactive
same,outcome,[6],inactive
O=C(Nc1ccccc1Cl)O/N=C(/c1ccccc1)c1ccccn1,Potency,[1],inactive
Cc1cc(C)c2c(=O)[nH]c(SCC(=O)Nc3ccc(Br)cc3)nc2n1,outcome,[4],inactive
same,outcome,[5],inactive
CN1C(=O)/C(=C\c2ccc(-c3ccccc3)o2)SC1=S,Potency,[1],inactive
Cc1cccc(C)c1OCCN1CCOCC1,Potency,[1],inactive
same,outcome,[4],inactive
CCS(=O)(=O)c1cc([N+](=O)[O-])c(Sc2ccccc2N)s1,Potency,[1],inactive
same,outcome,[4],inactive
O=C(Nc1nnc(-c2ccco2)o1)c1ccc(S(=O)(=O)N2CCOCC2)cc1,outcome,[4],inactive
same,outcome,[5],inactive
CNC(=S)N/N=C/c1ccc(N2CCOCC2)s1,Potency,[1],inactive
same,outcome,[5],inactive
